The values below come from the supplement of paper PMC10849652.

Targets with a hit are over-represented here; the source holds about 8,800 in all. About 0.5% of all pairs of compound and target were hits.

Sequence of UniProt P22695 (P22695 whole entry, looked up): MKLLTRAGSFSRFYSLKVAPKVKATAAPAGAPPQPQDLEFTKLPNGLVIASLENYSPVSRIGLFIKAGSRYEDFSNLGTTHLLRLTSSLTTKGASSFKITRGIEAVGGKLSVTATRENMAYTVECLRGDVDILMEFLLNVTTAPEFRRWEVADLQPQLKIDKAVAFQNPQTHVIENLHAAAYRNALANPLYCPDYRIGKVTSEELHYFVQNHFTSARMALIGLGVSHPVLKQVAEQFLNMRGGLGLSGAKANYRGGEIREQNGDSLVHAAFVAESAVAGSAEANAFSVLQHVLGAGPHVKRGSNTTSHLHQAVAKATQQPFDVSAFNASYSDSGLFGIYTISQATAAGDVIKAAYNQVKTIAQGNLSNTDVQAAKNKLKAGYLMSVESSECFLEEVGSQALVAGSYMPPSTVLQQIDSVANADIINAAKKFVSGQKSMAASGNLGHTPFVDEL
Sequence of UniProt O75152 (O75152 whole entry, looked up): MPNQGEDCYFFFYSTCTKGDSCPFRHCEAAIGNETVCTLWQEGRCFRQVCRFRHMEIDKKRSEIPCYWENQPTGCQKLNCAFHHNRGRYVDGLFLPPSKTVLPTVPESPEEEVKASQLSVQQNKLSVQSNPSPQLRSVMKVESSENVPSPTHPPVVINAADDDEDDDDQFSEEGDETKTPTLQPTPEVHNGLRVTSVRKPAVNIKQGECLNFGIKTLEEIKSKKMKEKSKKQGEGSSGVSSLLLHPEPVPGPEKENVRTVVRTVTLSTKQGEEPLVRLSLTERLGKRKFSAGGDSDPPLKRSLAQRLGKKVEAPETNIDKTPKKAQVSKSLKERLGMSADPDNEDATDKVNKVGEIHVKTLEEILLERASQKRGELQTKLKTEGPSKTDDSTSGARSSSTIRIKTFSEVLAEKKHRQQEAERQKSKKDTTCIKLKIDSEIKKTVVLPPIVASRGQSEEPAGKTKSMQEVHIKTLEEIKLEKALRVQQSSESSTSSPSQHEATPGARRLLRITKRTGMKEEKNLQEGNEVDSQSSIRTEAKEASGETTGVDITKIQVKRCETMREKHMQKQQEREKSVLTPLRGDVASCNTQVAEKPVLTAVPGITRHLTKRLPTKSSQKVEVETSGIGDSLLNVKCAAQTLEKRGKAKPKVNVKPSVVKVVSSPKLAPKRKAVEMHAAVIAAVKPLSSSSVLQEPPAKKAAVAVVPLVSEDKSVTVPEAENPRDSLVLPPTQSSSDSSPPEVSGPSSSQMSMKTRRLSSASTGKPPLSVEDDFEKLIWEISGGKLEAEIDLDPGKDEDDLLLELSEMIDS
Sequence of UniProt Q9H3U1 (Q9H3U1 whole entry, looked up): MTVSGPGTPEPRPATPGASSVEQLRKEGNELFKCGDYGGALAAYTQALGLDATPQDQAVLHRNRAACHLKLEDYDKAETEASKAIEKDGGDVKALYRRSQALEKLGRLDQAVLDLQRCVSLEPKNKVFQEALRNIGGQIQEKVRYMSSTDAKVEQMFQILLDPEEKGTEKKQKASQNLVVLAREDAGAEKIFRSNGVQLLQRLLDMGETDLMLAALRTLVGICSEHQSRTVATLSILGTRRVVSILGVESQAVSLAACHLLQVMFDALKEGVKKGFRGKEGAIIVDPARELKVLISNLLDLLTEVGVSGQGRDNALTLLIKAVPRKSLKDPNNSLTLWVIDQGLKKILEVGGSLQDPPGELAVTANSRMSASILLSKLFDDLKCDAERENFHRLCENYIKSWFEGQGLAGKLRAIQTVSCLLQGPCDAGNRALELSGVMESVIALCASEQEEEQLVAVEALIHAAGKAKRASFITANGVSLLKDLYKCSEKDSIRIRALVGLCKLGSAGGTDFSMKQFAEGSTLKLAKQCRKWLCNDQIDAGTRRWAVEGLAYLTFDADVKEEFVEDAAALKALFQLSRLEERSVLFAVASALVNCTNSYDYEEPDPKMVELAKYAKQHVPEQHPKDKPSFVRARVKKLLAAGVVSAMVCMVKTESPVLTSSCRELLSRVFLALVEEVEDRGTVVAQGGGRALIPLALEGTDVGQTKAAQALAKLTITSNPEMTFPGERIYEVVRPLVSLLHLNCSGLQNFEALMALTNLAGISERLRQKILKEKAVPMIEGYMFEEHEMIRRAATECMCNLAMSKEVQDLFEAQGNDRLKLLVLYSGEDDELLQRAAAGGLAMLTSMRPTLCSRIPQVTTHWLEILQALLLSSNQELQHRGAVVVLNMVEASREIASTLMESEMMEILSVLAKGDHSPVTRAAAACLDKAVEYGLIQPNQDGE
Sequence of UniProt P26640 (P26640 whole entry, looked up): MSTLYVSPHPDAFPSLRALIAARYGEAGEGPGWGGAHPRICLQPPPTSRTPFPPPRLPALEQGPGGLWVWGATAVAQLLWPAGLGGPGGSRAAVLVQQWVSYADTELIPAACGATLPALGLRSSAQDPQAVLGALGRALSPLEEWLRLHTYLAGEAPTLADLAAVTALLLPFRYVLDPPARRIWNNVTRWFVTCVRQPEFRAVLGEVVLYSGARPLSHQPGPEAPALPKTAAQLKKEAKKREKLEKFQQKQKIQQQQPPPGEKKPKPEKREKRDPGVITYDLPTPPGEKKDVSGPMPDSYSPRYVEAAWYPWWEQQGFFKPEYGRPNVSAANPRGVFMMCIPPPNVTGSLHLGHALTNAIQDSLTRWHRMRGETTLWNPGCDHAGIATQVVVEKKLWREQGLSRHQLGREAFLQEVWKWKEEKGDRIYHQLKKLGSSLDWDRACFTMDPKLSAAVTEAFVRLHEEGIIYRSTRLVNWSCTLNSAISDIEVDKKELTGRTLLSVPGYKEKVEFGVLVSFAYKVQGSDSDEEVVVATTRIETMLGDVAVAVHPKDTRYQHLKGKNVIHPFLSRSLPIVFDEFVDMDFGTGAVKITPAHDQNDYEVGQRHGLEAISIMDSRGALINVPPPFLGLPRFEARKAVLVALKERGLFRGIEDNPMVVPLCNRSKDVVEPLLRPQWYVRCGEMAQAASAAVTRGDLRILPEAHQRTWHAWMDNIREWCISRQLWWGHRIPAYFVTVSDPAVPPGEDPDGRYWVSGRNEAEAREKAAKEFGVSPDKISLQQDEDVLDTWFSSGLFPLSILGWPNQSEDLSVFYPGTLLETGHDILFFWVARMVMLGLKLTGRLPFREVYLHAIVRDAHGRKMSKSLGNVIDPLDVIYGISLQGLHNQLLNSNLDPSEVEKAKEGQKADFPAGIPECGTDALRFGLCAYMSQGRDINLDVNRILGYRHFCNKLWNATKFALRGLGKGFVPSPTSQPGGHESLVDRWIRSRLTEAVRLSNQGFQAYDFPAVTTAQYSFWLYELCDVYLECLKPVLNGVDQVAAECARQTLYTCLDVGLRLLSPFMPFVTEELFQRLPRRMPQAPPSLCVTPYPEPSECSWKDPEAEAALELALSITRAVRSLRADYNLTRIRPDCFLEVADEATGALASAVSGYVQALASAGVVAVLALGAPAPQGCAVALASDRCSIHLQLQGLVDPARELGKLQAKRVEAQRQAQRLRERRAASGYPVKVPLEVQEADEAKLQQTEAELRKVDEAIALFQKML
Sequence of UniProt Q14191 (Q14191 whole entry, looked up): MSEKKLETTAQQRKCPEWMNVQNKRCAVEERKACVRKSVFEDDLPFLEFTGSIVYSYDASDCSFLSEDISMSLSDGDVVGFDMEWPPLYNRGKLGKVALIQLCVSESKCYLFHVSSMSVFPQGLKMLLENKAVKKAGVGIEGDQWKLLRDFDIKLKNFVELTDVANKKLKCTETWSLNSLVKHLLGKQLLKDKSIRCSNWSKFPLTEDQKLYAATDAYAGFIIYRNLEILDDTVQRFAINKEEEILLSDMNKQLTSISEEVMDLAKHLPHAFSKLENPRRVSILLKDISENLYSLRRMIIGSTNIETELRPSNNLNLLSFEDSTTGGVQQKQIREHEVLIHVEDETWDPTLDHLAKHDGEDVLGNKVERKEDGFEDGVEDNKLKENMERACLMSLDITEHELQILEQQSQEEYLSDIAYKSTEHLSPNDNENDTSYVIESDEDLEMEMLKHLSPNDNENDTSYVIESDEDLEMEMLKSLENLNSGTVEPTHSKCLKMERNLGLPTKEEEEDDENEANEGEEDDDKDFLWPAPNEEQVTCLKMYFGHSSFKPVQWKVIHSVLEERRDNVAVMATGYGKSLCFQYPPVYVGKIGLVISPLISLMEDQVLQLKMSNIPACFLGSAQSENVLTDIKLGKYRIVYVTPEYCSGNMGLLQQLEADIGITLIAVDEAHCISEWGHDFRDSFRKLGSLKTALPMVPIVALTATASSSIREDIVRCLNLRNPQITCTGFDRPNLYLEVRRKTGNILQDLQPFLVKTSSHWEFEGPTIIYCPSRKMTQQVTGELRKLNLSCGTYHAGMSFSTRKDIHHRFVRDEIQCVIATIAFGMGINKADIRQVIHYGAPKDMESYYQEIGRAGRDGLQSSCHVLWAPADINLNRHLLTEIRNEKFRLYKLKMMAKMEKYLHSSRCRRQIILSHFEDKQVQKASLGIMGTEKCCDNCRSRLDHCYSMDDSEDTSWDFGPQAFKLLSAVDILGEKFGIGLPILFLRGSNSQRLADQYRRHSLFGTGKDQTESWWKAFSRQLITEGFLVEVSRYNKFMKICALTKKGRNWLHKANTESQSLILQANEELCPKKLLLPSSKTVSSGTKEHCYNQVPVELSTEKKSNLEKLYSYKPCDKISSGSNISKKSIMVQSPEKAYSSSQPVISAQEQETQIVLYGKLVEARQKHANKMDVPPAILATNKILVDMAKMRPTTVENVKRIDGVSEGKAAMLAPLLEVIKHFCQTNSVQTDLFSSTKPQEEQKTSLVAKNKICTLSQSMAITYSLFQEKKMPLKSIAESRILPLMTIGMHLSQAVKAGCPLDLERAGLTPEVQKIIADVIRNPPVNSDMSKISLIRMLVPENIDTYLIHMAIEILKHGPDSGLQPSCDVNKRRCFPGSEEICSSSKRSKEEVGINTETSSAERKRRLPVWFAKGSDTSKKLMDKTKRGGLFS
Sequence of UniProt P58557 (P58557 whole entry, looked up): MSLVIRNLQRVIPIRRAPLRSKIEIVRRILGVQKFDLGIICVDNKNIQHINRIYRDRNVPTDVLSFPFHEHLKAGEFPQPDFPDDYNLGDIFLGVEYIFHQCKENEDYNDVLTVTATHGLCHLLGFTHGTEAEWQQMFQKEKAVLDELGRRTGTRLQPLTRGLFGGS

Compound in this test: NCC(=O)Nc1ccc(-n2nc(C(F)(F)F)cc2-c2ccc3c(ccc4ccccc43)c2)cc1
The test can be described thus: log2 fold change, soluble protein after heating vs DMSO (PISA); higher = thermal stabilisation; K562 lysate, 10 uM; active = over 0.2 and 3.5 SD of the protein, either way, in both replicates (recomputed). The method in brief: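 Following dounce homogenisation of K562 pellets in PBS pH 7.4 with 1 mM MgCl2, crude extract at 1 mg/mL protein was incubated for 30 min with 10 μM compound. Aliquots were then heated for 3 min over 48°C-58°C and pooled, NP-40 was added to 0.5% at 4°C, and soluble protein was recovered as the supernatant at 21,000xg for 90 min. Channel-sum-equalised TMTpro 16plex LC-MS/MS quantified this protein. Each value, from duplicates, is a log-two fold change in thermal stability relative to solvent controls.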
Consider WRNIP1 (UniProt Q96S55), for which the log2 fold change was -0.011 (inactive).

On to ZMYM1 (UniProt Q5SVZ6), for which the log2 fold change was -0.014 (inactive).

On to UNKL (UniProt E9PDK2), for which the log2 fold change is -0.336 (inactive).

As for ZMYM4 (UniProt Q5VZL5), the log2 fold change is 0.05 (inactive).

Regarding XPO6 (UniProt Q96QU8), the log2 fold change is -0.034 (inactive).

For the target ZC3H11A (UniProt O75152), the log2 fold change is 0.123 (inactive).

For ZDHHC17 (UniProt Q8IUH5), the log2 fold change was 0.065 (inactive).

As to UNC45A (UniProt Q9H3U1), the log2 fold change is -0.005 (inactive).

For the target YBEY (UniProt P58557), the log2 fold change is 0.035 (inactive).

Take UQCRC2 (UniProt P22695): the log2 fold change is 0.01 (inactive).

Turning to WRN (UniProt Q14191), the log2 fold change is 0.003 (inactive).

Regarding XAB2 (UniProt Q9HCS7), the log2 fold change is -0.012 (inactive).

As to VANGL1 (UniProt Q8TAA9), the log2 fold change was -0.04 (inactive).

Regarding USP22 (UniProt Q9UPT9), the log2 fold change is -0.069 (inactive).

Take WDR77 (UniProt Q9BQA1): the log2 fold change was -0.052 (inactive).

ZMYM2 (UniProt Q9UBW7): the log2 fold change is -0.125 (inactive).

Take VARS (UniProt P26640): the log2 fold change is 0.006 (inactive).

On to VPS35L (UniProt Q7Z3J2), for which the log2 fold change was 0.019 (inactive).

For the target VPS54 (UniProt Q9P1Q0), the log2 fold change was 0.112 (inactive).
